# Screening results (PubChem)
# DT40 TDP1 CPT: DT40-hTDP1 cell growth loss with CPT; chicken DT40 Tdp1-/-;hTDP1 cells + 20 nM CPT, ATP luminescence, 48 h; Potency, µM (titrated, usually from 46.2 µM), inactives show top-dose activity change, negative = growth inhibition, actives largely listed as inhibitors; 12% of 420,000 active; AID 686979; note: potency is the fitted concentration of half-maximal effect; % is set by controls: 0 for no effect and ±100 for the full control effect; nearly all actives have a fitted effect of over 55% in size
#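 Chicken DT40 Tdp1-/- cells complemented with human TDP1, 400 cells/well, exposed to compounds plus 20 nM camptothecin for at least 48 h at 37 C; viability read as ATP content by CellTiter-Glo luminescence.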
# D3 antag: blocks the human D3 dopamine receptor | P35462 | D3R cells, DiscoveRx beta-arrestin luminescence, antagonist mode; hits give low values | max response, negative = inhibition, % | 2.5% of 360,000 active; in the data active = max response below about -50%; inconclusive = no clear call, values can overlap the other calls; note: % is set by controls: 0 for no effect and ±100 for the full control effect
# Target sequence (P35462 whole entry, looked up): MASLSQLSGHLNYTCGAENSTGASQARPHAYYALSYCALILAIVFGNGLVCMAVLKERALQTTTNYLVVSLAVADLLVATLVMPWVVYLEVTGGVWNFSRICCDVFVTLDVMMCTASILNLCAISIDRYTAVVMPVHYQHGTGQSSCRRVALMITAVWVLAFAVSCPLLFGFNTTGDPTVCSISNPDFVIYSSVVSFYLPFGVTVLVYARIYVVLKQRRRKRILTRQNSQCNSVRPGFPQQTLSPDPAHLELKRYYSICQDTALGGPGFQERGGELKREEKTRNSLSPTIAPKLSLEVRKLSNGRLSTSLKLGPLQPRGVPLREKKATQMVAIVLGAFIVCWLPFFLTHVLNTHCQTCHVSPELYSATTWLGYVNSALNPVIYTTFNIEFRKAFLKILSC
#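 Cells plated overnight at 1500 cells/well, then exposed to library compounds with dopamine controls for 90 minutes at 37 degrees C. DiscoveRx reagent added for 30–60 minutes at room temperature; luminescence read, quantitative HTS format.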
# DRD3 agonist: agonists of human D3 dopamine receptor; P35462; 0.58% of 410,000 active; D3R DiscoveRx beta-arrestin cells, luminescence, 90 min; max activation, %; in the data active = max activation above about 30%; note: 0% is about no effect
#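 Agonist mode: compounds and dopamine controls were applied to plated cells for 90 min at 37 degrees C after an overnight attachment at 1500 cells/well. Luminescent read-out followed 30 - 60 minutes at room temperature with DiscoveRx detection reagent.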
# DT40 TDP1 no CPT: qHTS for Inhibitors of human tyrosyl-DNA phosphodiesterase 1 (TDP1): qHTS in cells in absence of CPT; DT40 Tdp1-/- hTDP1 cells, no CPT, ATP luminescence, 48 h; Potency, µM (top dose mostly 46.2 µM), without a hit: top-dose activity change, negative = growth inhibition, usual class: inhibitors; 15% of 420,000 active; note: potency is the fitted concentration of half-maximal effect; % is set by controls: 0 for no effect and ±100 for the full control effect; nearly all actives have a fitted effect of over 55% in size
#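 Seeded 400 DT40-hTDP1 cells/well (vehicle DMSO, no 20 nM CPT); pinned compounds; ≥48 hr at 37 °C; CellTiter-Glo luminescence as viability measure.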
# ClpP mod: qHTS Assay for Activators of ClpP; purified B. subtilis ClpP, FRET peptide cleavage, 20 min; Potency, µM (top dose mostly 57.5 µM), inactives show top-dose activity change, negative = active; ATP-dependent Clp protease proteolytic subunit (Bacillus subtilis (strain 168)), P80244; 1.9% of 340,000 active; active = well fitted falling curve with a large enough effect; inconclusive = small, poorly fitted or top-dose-only effect; inactive = no such curve, though single readings can be large or run the other way; note: potency is the fitted concentration of half-maximal effect; the source files actives as falling curves though it sought activators and does not explain the sign; nearly all actives have a fitted effect of over 65% in size
# Target sequence (P80244 whole entry, looked up): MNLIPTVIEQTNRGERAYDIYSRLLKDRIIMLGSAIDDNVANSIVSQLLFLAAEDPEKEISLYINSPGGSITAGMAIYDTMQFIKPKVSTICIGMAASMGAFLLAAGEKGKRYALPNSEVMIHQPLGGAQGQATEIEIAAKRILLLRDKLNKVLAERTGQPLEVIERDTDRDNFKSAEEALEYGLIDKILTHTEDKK
#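 Purified B. subtilis ClpP, 10 microg/mL final in Tris/HCl pH8 with KCl, BSA, glycerol and Tween-20, cleaved an Abz/nitrotyrosine-quenched decapeptide. Fluorescence (ex 320, em 430) was read at 0 and 20 min at room temperature. Delta was normalized to 5.8 microM ADEP and DMSO/no-enzyme controls.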
# IL-1B inflam inh: inflammasome signaling inhibition, IL-1 beta readout | AID 743279 | activity change, % at 57.5 µM | THP-1 LPS/ATP IL-1B secretion, AlphaLISA, 16 h; hits give low values | 4.7% of 360,000 active; in the data active = activity change below about -50%; inconclusive = mostly about -30% to -49%; note: % is set by controls: 0 for no effect and ±100 for the full control effect
#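 THP-1 cells pretreated 1 hr with compounds (up to 57.5 uM final), then stimulated with LPS (250 ng/mL final) plus ATP (1.25 mM final); secreted IL-1B measured by AlphaLISA after 16 hr, decreased signal indicating inhibition.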
# * marks the source's active call; other numbers are inactive results; ? = inconclusive; . = no result shown; [ ] = dose if it differs, or a comment. This is a sample that favours compounds with a hit; in the whole collection about 21% have one here. Unless noted, calls come from the whole dose curve; as a rule, active = well fitted inhibition curve with a large enough effect; inconclusive = small, poorly fitted or top-dose-only effect; inactive = flat fitted curve, though single readings scatter.
SMILES,DT40 TDP1 CPT,D3 antag,DRD3 agonist,DT40 TDP1 no CPT,ClpP mod,IL-1B inflam inh
CC(=O)Nc1cccc(-c2nc3ccccc3o2)c1,-11.0%,8.6,0.8,?,4.3%,12.5
COc1ccc(N(C(=O)c2ccc(C)cc2)S(=O)(=O)c2ccc(Cl)cc2)cc1,?,.,-0.2,?,-1.8%,.
CCc1cc(/C(Cc2csc(C)n2)=N/O)c(O)cc1O,?,19.8,4.9,23.1µM*,-0.2%,-6.7
COc1ccc(C2CCN(Cc3cccnc3)CC2O)cc1 (stereo not drawn),-11.0%,-24.6,-20.4,-12.3%,0.2%,11.0
CCCCCCCCCCC/C=C\C(C)(C)/C=C\CCCC(=O)O,-1.3%[4.12 µM],.,.,-25.0%[4.12 µM],.,.
O=C(N/N=C/C(Br)=C/c1ccccc1)c1ccc([N+](=O)[O-])cc1,4.11µM*,-9.9,-3.9,4.11µM*,-2.1%,?
CCN(CC)c1nc(N)c2c(N)nc3c(c2c1C#N)CC(c1ccccc1)O3 (stereo not drawn),?,-28.7,-38.5,?,28.2µM*,26.1
CC(C)CC1C(=O)N(Cc2cn(CCC3OCCCO3)nn2)CCS(=O)(=O)N1Cc1ccc(-c2ccccc2)cc1 (stereo not drawn),?,?,-4.7,?,0.1%,16.8
CCOC(=O)c1c(NC(=O)COc2ccccc2)sc(C(C)=O)c1C,.,.,3.9,.,-1.7%,.
CC(C)(C)C(=O)NC(Nc1cccc2cccnc12)C(Cl)(Cl)Cl (stereo not drawn),?,-7.1,-8.2,16.4µM*,1.7%,27.8
CN(CCc1ccc(Cl)c(Cl)c1)CCN1CCCC1,8.2µM*,.,.,23.7µM*,.,.
C[C@H](CO)NC(=O)c1[nH]cnc1C(=O)Nc1ccc(CNC(=O)OC(C)(C)C)cc1,-16.7%,6.3,2.4,?,1.6%,-16.9
CCc1c(C)nc2cc(-c3ccccc3)[nH]n2c1=O,8.2µM*,-15.9,-8.6,11.6µM*,.,-9.2
COC(=O)[C@]1(C)N[C@H](CN(C)S(=O)(=O)c2ccc(-c3ccccc3)cc2)[C@@H]2C(=O)N(C)C(=O)[C@@H]21,-19.0%,5.1,2.2,-7.8%,-4.7%,-4.4
COC(=O)c1cccc(NC2=NS(=O)(=O)c3ccccc32)c1,?,.,3.4,?,0.7%,.
COc1c(Cl)cc(Cl)cc1CNCCNCCO,-27.9%,?,-13.6,-7.0%,0.0%,-4.6
CC(=O)NCCNc1nc2cc(-c3cccc(Cl)c3)sc2c(=O)n1C,-1.3%,16.6,1.1,-22.4%,-24.3%,-12.9
CCc1c(C)nc2cc(-c3ccc(OC)c(OC)c3)nn2c1N1CCCC1,?,8.0,28.5,23.1µM*,?,?
CCOc1cc(/C=N\NC(=O)c2ccc(NC(=O)C(C)(C)C)cc2)ccc1OC(=O)c1cccc(C)c1,11.6µM*,7.3,20.1,8.2µM*,-14.8%,117.2
COC(=O)[C@@]12CCCN1[C@H](c1ccc(-c3ccc(F)cc3)cc1)[C@H]1C(=O)N(C)C(=O)[C@H]12,?,1.2,0.1,?,-1.2%,6.5
CCOC(=O)CSc1nc2ccc(NC(=O)COc3ccccc3)cc2s1,?,.,-4.5,-18.9%,13.9%,.
COc1ccc(N2CCN(C(CNC(=O)C(=O)NCCCO)c3ccco3)CC2)cc1 (stereo not drawn),1.1%,-1.9,0.6,-6.1%,-0.4%,-1.8
Cc1c(C(=O)N2CCOCC2)c(S(=O)(=O)Nc2ccc(C(C)C)cc2)c(C)n1C,13µM*,2.4,5.2,?,-0.8%,41.7
CCc1ccc(-n2nc(CO)c(C(=O)NCCOC)n2)cc1,-16.4%,.,0.9,-19.8%,12.6µM*,.
O=C1CN(C(=O)CSc2nc3cc(Cl)ccc3c(=O)n2Cc2ccccc2)c2ccccc2N1,?,?,-16.9,?,.,-71.7*
SMILES,DT40 TDP1 CPT,D3 antag,DRD3 agonist,DT40 TDP1 no CPT,ClpP mod,IL-1B inflam inh
C=C(C)COc1ccc(-c2[nH]ncc2Oc2ccc(OC)cc2)c(O)c1,?,-16.5,-8.0,?,-3.8%,-14.4
CCC1CCCCN1C(=O)COc1ccc(N(C)S(=O)(=O)c2ccc(C)cc2)cc1 (stereo not drawn),20.6µM*,-6.3,3.1,14.6µM*,-0.3%,4.4
O=C(NCC(c1ccco1)N1CCN(c2ccccc2)CC1)C1CCCCC1 (stereo not drawn),?,-14.7,-2.7,23.1µM*,1.1%,-7.3
O=C1C(Nc2ccc(O)cc2)=C/C(=N/S(=O)(=O)c2cccs2)c2ccccc21,1.16µM*,-85.4*,-31.4,1.46µM*,.,-99.5*
O=C1[C@H](Cc2ccccc2)NCC=CC[C@@H](c2ccc(Cl)cc2)N1Cc1ccc(Cl)cc1,?,?,-26.7,?,-1.3%,-59.7*
O=C(NCCc1c[nH]c2ccccc12)C(=O)NCC(c1cccnc1)N1CCN(c2ccccc2)CC1 (stereo not drawn),18.4µM*,23.4,2.1,16.4µM*,-0.2%,32.1
Cc1ccc(S(=O)(=O)c2cnc(SCC(=O)Nc3cc(C)cc(C)c3)nc2N)cc1,?,.,7.1,16.4µM*,?,.
CC(C)C1C(=O)N(Cc2cn(CCC3OCCCO3)nn2)CCS(=O)(=O)N1Cc1ccc(-c2ccncc2)cc1 (stereo not drawn),?,-7.3,-5.8,?,-8.9%,1.3
CC(C)n1ncc2c(C(=O)NCc3cccnc3)cc(C3CC3)nc21,-26.5%,0.2,-7.1,?,4.0%,?
OC(c1cc(F)cc(Cl)c1)c1ncc(-c2ccc3ccccc3c2)[nH]1 (stereo not drawn),18.4µM*,0.0,-9.4,13µM*,4.9%,4.6
CCC1Oc2ccc(C)cc2N(CC(=O)N2CCN(c3ccc(F)cc3)CC2)C1=O (stereo not drawn),20.6µM*,-9.8,-4.9,18.4µM*,-3.2%,-25.3
CSc1nnc(CNS(=O)(=O)c2ccc(F)cc2F)n1-c1ccccc1C,?,.,.,-12.8%,.,.
CC(C)CC1C(=O)N(Cc2cn(CC3CCCCC3)nn2)CCS(=O)(=O)N1Cc1ccc(-c2cccc(C#N)c2)cc1 (stereo not drawn),20.6µM*,-23.5,-13.5,?,-5.1%,-10.5
Cc1ccc(/C=C/c2nc3ccccc3c(=O)n2CCc2ccccc2)cc1,?,10.8,-1.6,16.4µM*,-25.2%,-19.7
COCC(=O)N1CCC2CC1c1cc(Cl)ccc12 (stereo not drawn),-1.1%,18.6,0.7,-15.1%,1.6%,32.0
O=C(c1ccccc1)N1CCCCC1CCN1CCCCC1 (stereo not drawn),-29.4%,.,-15.4,-4.5%,3.2%,.
CC1CCc2nc(NC(=O)CN3CCN(Cc4ccc5c(c4)OCO5)CC3)sc2C1 (stereo not drawn),18.4µM*,0.0,-10.6,16.4µM*,-1.9%,?
CCCC(=O)N1CCCC1(C)C(=O)Nc1ccc(-n2cccc2)cc1 (stereo not drawn),3.2%,13.3,3.5,-13.0%,-1.0%,-21.9
Oc1c(Br)cc2oc3c(c2c1CNCc1ccccc1)CCCC3,?,-0.6,6.9,?,-0.7%,-2.0
